High-throughput results as filed in PubChem BioAssay.
15-hLO inh: 15-hLO (ALOX15) enzyme inhibition; P16050; purified 15hLO-1, xylenol orange hydroperoxide absorbance; Potency, µM (highest dose often 57.1 µM), hits mostly inhibitors; hit rate 1.4% among 74,000; AID 887; note: nearly all actives have a fitted effect of over 55% in size
Target sequence (P16050 whole entry, looked up): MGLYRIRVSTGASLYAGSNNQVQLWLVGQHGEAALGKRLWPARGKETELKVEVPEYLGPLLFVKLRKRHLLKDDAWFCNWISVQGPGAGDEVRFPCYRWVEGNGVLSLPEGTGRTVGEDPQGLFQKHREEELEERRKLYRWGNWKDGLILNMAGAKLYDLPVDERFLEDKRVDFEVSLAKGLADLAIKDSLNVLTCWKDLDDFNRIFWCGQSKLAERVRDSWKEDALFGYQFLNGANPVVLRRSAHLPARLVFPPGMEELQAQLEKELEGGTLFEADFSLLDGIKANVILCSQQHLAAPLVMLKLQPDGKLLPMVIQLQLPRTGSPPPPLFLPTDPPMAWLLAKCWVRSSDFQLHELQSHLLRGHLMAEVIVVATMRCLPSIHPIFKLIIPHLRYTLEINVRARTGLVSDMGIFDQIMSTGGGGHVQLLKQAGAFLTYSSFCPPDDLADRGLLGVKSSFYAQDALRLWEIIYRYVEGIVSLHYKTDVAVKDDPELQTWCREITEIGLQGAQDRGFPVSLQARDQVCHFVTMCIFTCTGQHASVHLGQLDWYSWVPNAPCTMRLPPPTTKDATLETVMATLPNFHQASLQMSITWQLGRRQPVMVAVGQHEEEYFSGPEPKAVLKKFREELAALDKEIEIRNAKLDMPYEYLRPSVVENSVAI
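40 nM 15hLO-1 + cpd, 15 min RT; start w/ 50 uM AA (final), 6 min RT; stop/detect w/ 200 uM XO + 300 uM Fe(II) in 50 mM H2SO4, 30 min; A573/A405. Buffer 25 mM Hepes pH 7.5, 0.01% Triton X-100. No-enzyme wells as negative control.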
Hsp90 Hop PPI: changes Hsp90-Hop TPR2A binding signal, up or down; hit rate 0.44% among 71,000; AlphaScreen TPR2A-His6 binding biotin-Hsp90 C-terminal peptide; Potency, µM (doses to about 57 µM); active = well fitted curve in either direction with a large enough effect; inconclusive = small, poorly fitted or top-dose-only effect, or another doubt
BRCT inh green: blocks human BRCA1 BRCT binding to phosphopeptide, green readout | Potency, µM (highest dose often 76.9 µM), most hits filed as inhibitors | BRCA1 BRCT-phosphopeptide binding, green fluorescence polarization | hit rate 0.05% among 75,000 | P38398 | AID 875
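Fluorescence polarization: His-tagged BRCT (~35 kDa BRCA1 C-terminus, 250 nM) bound to 100 nM fluorescein-labeled phosphorylated 10-aa BACH1 peptide, pH 7.3 phosphate buffer with DTT and Tween 20. Compounds incubated 12 min at room temperature; inhibition read as lowered polarization.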
DNA Pol III inh: blocks replication by bacterial DNA polymerase III holoenzyme | Potency, µM (titrated, usually from 57.1 µM) | hit rate 0.25% among 71,000 | AID 603 | reconstituted DNA polymerase III holoenzyme replication, biochemical
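Reconstituted *E. coli* holoenzyme (0.35 nM Pol III, 1 nM beta, 154 nM SSB, 2 nM primase) was preincubated with compound for 15 min at RT. Synthesis on 1.4 nM ssM13Gori ran 35 min, then was stopped with PicoGreen/EDTA and read as dsDNA fluorescence.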
YjeE inh: YjeE (TsaE) inhibition, E. coli | purified YjeE enzyme, qHTS inhibition assay | hit rate 0.05% among 71,000 | Potency, µM | P0AF67 | AID 605
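Fluorescence polarization of a BODIPY Texas Red–ADP probe (2 uM) bound to purified YjeE (10 uM) was read after 15 min room-temperature incubation with compounds. Loss of polarization marks inhibitors; ADP serves as titrated control.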
BRCT PPI red: inhibitors of human BRCA1 BRCT-phosphoprotein interaction (red fluorophore) | P38398 | BRCT-phosphopeptide binding, red fluorescence polarization | Potency, µM (highest dose often 76.9 µM), most hits filed as inhibitors | hit rate 0.03% among 75,000 | AID 892
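Fluorescence polarization: 100 nM His-tagged BRCA1 BRCT with 100 nM TAMRA-labelled phospho-BACH1 decapeptide, phosphate buffer pH 7.3 with 150 mM NaCl, DTT, 0.01% Tween 20; 12 min RT. Binding inhibition seen as FP decrease.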
Each line names hits and unclear results; the compound was inactive in the other large screens. The list is not random: actives were taken first. Their share in the collection is about 1.9%. Unless noted, calls come from the whole dose curve; as a rule, active = well fitted curve in the direction sought with a large enough effect; inconclusive = small, poorly fitted or top-dose-only effect, or another doubt; inactive = no such curve, though single readings can be large; an effect the other way counts as inactive or inconclusive.

N[C@H](Cc1ccc(O)c(I)c1)C(=O)O	none (no result: 15-hLO inh, BRCT inh green, BRCT PPI red)
CC(CC1C(C#N)=C(N)SC(N)=C1C#N)c1ccccc1 (configuration not stated)	15-hLO inh 16µM
Cc1ccc(S(=O)(=O)N(CC(=O)O)Cc2cccc(C)c2)cc1	none (no result: Hsp90 Hop PPI, DNA Pol III inh, YjeE inh)
Cc1cccc(NS(=O)(=O)c2cc(C(=O)O)ccc2Cl)c1	none (no result: Hsp90 Hop PPI, DNA Pol III inh, YjeE inh)
N#Cc1c(-c2ccco2)cc(C2CC2)nc1SCC(=O)c1ccccc1	15-hLO inh 16µM
NCCOB(c1ccccc1)c1ccccc1	15-hLO inh 0.63µM, YjeE inh inconclusive
Cc1cc(=S)[nH]c2ccccc12	15-hLO inh inconclusive
O=C(O)c1cccc(SSc2cccc(C(=O)O)c2)c1	none
Nc1nc2sc3c(c2c(=O)s1)CCCC3	15-hLO inh 0.79µM
O=C(O)c1cnc2ccccc2n1	15-hLO inh 20µM
CC(=O)O[C@H]1C(=O)[C@]2(C)[C@H]([C@H](OC(=O)c3ccccc3)[C@@]3(O)C[C@H](OC(=O)[C@@H](O)[C@@H](NC(=O)c4ccccc4)c4ccccc4)C(C)=C1C3(C)C)[C@]1(OC(C)=O)CO[C@@H]1C[C@@H]2O	none (no result: 15-hLO inh, BRCT inh green, BRCT PPI red)
CN=c1nc(-c2ccccc2)n(-c2ccccc2)s1	15-hLO inh 0.79µM
CCCS(=O)(=O)c1c(S(=O)(=O)CCC)c2ccccn2c1C(=O)OC	none
Cc1ccc2c(c1)N(CC(=O)NCC1COc3ccccc3O1)C(=O)CO2 (configuration not stated)	none
COc1cc(C(=O)NCc2ccc3c(c2)OCO3)ccc1OCc1c(C)noc1C	15-hLO inh 13µM
CCCN(CCc1ccccc1)[C@H]1CCc2c(O)cccc2C1	Hsp90 Hop PPI inconclusive
CCNC(=O)[C@@H]1O[C@@H](n2cnc3c(NCc4ccccc4)ncnc32)[C@@H](O)[C@H]1O	none (no result: 15-hLO inh, BRCT inh green, BRCT PPI red)
N#Cc1ccccc1-c1ccc2ncnc(NCc3cccs3)c2c1	15-hLO inh inconclusive
CN(C)C=NC(=O)/C(C#N)=C1\CCc2ccccc2N1	15-hLO inh 7.9µM
Cc1ccc(Cn2c(=S)[nH]c3ccc(N4CCOCC4)cc3c2=O)o1	15-hLO inh 16µM, Hsp90 Hop PPI inconclusive, DNA Pol III inh inconclusive
COc1ccc2c3c(cccc13)NN=C2C	15-hLO inh 13µM, DNA Pol III inh 32µM
Cc1cc2nn(-c3cccc4ccccc34)nc2cc1N	15-hLO inh inconclusive
CC(Cc1ccc(O)c(O)c1)(NN)C(=O)O (configuration not stated)	none (no result: Hsp90 Hop PPI, DNA Pol III inh, YjeE inh)
OCC1OC([S-])[C@H](O)C(O)C1O.[Au+] (some centres not stated)	15-hLO inh inconclusive, BRCT PPI red 32µM (no result: Hsp90 Hop PPI, DNA Pol III inh, YjeE inh)
COC(=O)CSc1nc(-c2ccccc2)cc(-c2ccco2)c1C#N	15-hLO inh inconclusive, Hsp90 Hop PPI inconclusive
CCOC(=O)c1cc(-c2ccco2)nc2c1c(C)nn2-c1ccccc1	none
O=C(Oc1ccc2c(c1)OCO2)c1cc2c(s1)CCC2	15-hLO inh 20µM
CC(C)(C)c1ccc(O)c(O)c1	15-hLO inh 4µM
COc1ccc2nc(SCC(=O)N3CCCCCC3)c(C#N)cc2c1	none
CN(C)/C=C1/Sc2ccccc2C1=O	none (no result: Hsp90 Hop PPI, DNA Pol III inh, YjeE inh)
O=c1c(-c2ccccc2)coc2cc(O)cc(O)c12	15-hLO inh 3.2µM, BRCT PPI red inconclusive (no result: Hsp90 Hop PPI, DNA Pol III inh, YjeE inh)
O=C1CC(N2CCN(c3ccc(O)cc3)CC2)C(=O)N1Cc1cccs1 (configuration not stated)	15-hLO inh 13µM
CCOC(=O)c1cc(-c2ccc(N)cc2)sc1N	15-hLO inh 25µM
CCN(CC)c1nc(N(CC)CC)[nH]c(=O)n1	15-hLO inh 13µM
Cc1nn(-c2ccccc2)c2nc(-c3ccncc3)cc(C(=O)NCc3ccco3)c12	15-hLO inh 25µM
Cc1cccc(Nc2ccccc2C(=O)O)c1C	DNA Pol III inh 2.5µM
Cc1ccc(C(=O)[C@@H]2[C@@H]3[C@@H](C(=O)[C@@H]4OC[C@H]3O4)[C@@H]3C=Cc4ccccc4N23)cc1	Hsp90 Hop PPI inconclusive (no result: 15-hLO inh, BRCT inh green, BRCT PPI red)
CN(C)c1ccc(/C=N/n2ncc3ccccc32)cc1	Hsp90 Hop PPI 25µM
CCOC(=O)CCCCC(=O)c1[nH]c(=O)[nH]c1CSc1nc(C)cc(C)n1	Hsp90 Hop PPI inconclusive
CCSc1nc(-c2ccc(OC)cc2)ccc1C#N	Hsp90 Hop PPI 25µM
CCOC(=O)c1c(C)[nH]c(C(=O)CN2CCOCC2)c1C	none
O=C(COC(=O)c1ccccc1Oc1ccccc1)NCc1ccco1	15-hLO inh 13µM
O=C(O)CCC/C=C\C[C@H]1[C@@H](/C=C\[C@@H](O)C2Cc3ccccc3C2)[C@H](F)C[C@H]1O	none (no result: 15-hLO inh, BRCT inh green, BRCT PPI red)
COc1cccc(OC)c1OCCCc1c(C)n[nH]c1C	none
Cc1ccc2nc(-c3ccc(NC(=O)c4ccc(N)cc4)c(S(=O)(=O)O)c3)sc2c1	none
CN(C)CC(C)(C)CNC(=O)c1ccc(-n2c(=O)c(=O)[nH]c3ccccc32)cc1	none (no result: Hsp90 Hop PPI, DNA Pol III inh, YjeE inh)
O[C@@H](c1cc(-c2ccccc2)nc2c1ccc1ccccc12)[C@@H]1CCCCN1	Hsp90 Hop PPI inconclusive
CC1=C(C(=O)OCC2CCCO2)C(c2ccccc2OC(C)C)C2=C(CC(c3ccco3)CC2=O)N1 (configuration not stated)	15-hLO inh 32µM
C[C@@H](COc1ccc(/C=C\c2ccccc2)cc1)[N+](C)(C)C	none
O=C(Nc1nnc(COc2ccc(Cl)cc2)s1)C1CCCO1 (configuration not stated)	15-hLO inh 7.9µM
O=C(Nc1nnc(COc2ccc(Cl)cc2)s1)c1cccs1	15-hLO inh 16µM
COc1ccc(CCNC(=O)c2ccc3nc(-c4ccco4)c(-c4ccco4)nc3c2)cc1OC	15-hLO inh 7.9µM
O=C(Nc1cccc(C(=O)N2CCOCC2)c1)c1cncc(Br)c1	none
CCOC(=O)CCCCCCCCCCCCC1C=CCC1 (configuration not stated)	15-hLO inh 13µM (no result: Hsp90 Hop PPI, DNA Pol III inh, YjeE inh)
Cc1cccc(Nc2ncccc2C(=O)O)c1C	none
CC(=O)OC(C)(C)N=Nc1ccc(Br)cc1	Hsp90 Hop PPI inconclusive (no result: 15-hLO inh, BRCT inh green, BRCT PPI red)
O=c1cc(-c2ccccc2)oc2cc(O[C@@H]3O[C@H](CO)[C@@H](O)[C@H](O)[C@H]3O)c(O)c(O)c12	none (no result: Hsp90 Hop PPI, DNA Pol III inh, YjeE inh)
O=C(O)c1ccncc1.O=C(O)c1ccncc1.[NH2-].[NH2-].[Pt]	none
COC(=O)c1c(C)n(-c2ccc(OC)cc2)c2ccc(O)cc12	15-hLO inh 7.9µM
O=C(/C=C/c1ccc(O)cc1)c1ccccc1O	15-hLO inh 10µM (no result: Hsp90 Hop PPI, DNA Pol III inh, YjeE inh)
CCOC(=O)CCN1C(=O)[C@H]2[C@@H]3[C@H](O)C=CC(=O)[C@H]3CC[C@H]2C1=O	none (no result: Hsp90 Hop PPI, DNA Pol III inh, YjeE inh)
CCN(CC)c1nc(-c2nn[nH]n2)nc(N(CC)CC)n1	15-hLO inh inconclusive
O=C1/C(=C/c2ccccc2)[C@@H](NC2CCCCC2)c2ccccc21	none
O=C(Nc1cc(C(=O)Nc2ccc(S(=O)(=O)O)cc2S(=O)(=O)O)cc(C(=O)Nc2ccc(S(=O)(=O)O)cc2S(=O)(=O)O)c1)Nc1cc(C(=O)Nc2ccc(S(=O)(=O)O)cc2S(=O)(=O)O)cc(C(=O)Nc2ccc(S(=O)(=O)O)cc2S(=O)(=O)O)c1	Hsp90 Hop PPI inconclusive, DNA Pol III inh 4µM
